Measurements taken from PubChem BioAssay AID1851 (National Center for Advancing Translational Sciences (NCATS), 2009).
Values joined by “and” are separate entries in the source; they are usually repeats but may differ in a detail not shown here. Equal values may be shown once. Hit rate of the full screen: of about 16,000 compounds, about 2,600 (16%) were called active. Another 20% or so got no clear call; they are omitted. These entries were drawn from the full list. Values without a mark were called inactive. Calls come from the whole dose curve; as a rule, active = well fitted curve in the direction sought with a large enough effect; inconclusive = small, poorly fitted or top-dose-only effect, or effect the other way; inactive = no such curve, though single readings can be large or run the other way.

Molecular target: Cytochrome P450 2D6 (Homo sapiens) (UniProt P10635)
Test: Cytochrome panel assay with activity outcomes
Conditions: recombinant CYP, pro-luciferin dealkylation, luminescence, p450-cyp2d6; series mostly up to 57.1 µM; activity, negative = inhibition: at the top concentration
% is set by controls: 0 for no effect and ±100 for the full control effect.

Chain of Cytochrome P450 2D6 (Homo sapiens) (P10635 whole entry, looked up): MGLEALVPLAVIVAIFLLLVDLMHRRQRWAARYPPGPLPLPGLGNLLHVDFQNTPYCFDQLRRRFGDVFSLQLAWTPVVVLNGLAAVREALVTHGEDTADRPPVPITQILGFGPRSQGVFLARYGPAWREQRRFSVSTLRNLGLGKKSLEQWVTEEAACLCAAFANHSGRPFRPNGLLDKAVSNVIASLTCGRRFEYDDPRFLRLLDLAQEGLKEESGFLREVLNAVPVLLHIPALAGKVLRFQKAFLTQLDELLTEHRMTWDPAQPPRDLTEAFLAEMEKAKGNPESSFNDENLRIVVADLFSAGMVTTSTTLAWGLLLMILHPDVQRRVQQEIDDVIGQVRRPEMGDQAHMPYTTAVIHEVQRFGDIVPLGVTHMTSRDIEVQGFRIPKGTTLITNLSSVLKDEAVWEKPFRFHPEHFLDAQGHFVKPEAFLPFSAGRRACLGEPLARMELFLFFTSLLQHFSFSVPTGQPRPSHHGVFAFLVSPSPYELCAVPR

Row | Structure (SMILES) | activity, negative = inhibition | AC50
1 | CC(=O)NCCNc1nc(-c2ccccc2C)nc2ccccc12 |  | 5.01 µM (active)
2 | COC(=O)/C=C\CCc1coc(/C=C\CNC(=O)OC)n1 | 8.58% [at 11.4 µM] | 
3 | COc1ccc(Oc2ncc3nc(C)c(=O)n(C[C@H]4CCCO4)c3n2)cc1 | -9.23% | 
4 | COc1cccc(C(=O)NCCN2CCOCC2)c1 | -17.2% | 
5 | O=C(CSCc1ccc(Cl)cc1)Nc1ccc2c(c1)OCCO2 |  | 3.98 µM (active)
6 | COc1ccc2c3c(ccc2c1)N[C@H](C(=O)O)CC3 | 3.59% [at 11.4 µM] | 
7 | CC/C(O)=C(\C#N)c1nnc2n1CCCCC2 | -19.9% | 
8 | CCSC1=C(C#N)C2(CCCCC2)C(C#N)=C(N)N1 |  | 15.8 µM (active)
9 | COc1ccccc1NC(=O)Nc1nc(-c2cccnc2)nc2ccccc12 | -2.94% | 
10 | CC(C)OC(=O)CC12CN(C)CC(CC(=O)OC(C)C)(CN(C)C1)C2=O |  | 2.51 µM (active)
11 | COc1ccc(Cc2ccccc2C(=O)O)c2ccccc12 | 11.8% [at 11.4 µM] | 
12 | CCOC(=O)c1[nH]c(C)c(/C(O)=C2\C(=O)C(=O)N(CCN3CCOCC3)C2c2cccs2)c1C (stereo unspecified) | -7.66% | 
13 | Cc1ccc(C)c(N(CC(=O)NC2CCCC2)C(=O)c2cc3cc4cccc(C)c4nc3s2)c1 | -12.4% | 
14 | COc1cc(C(=O)NC(=S)Nc2cccc(-c3cc4ccccc4oc3=O)c2)cc(OC)c1OC | 20.4% | 
15 | Cc1cccc2c1OCC/C2=N\NC(=O)COc1ccccc1Cl | 6.96% | 
16 | Fc1ccccc1NC(=S)NCCc1ccccc1 |  | 15.8 µM (active)
17 | Cc1cc(C)c(S(=O)(=O)n2ccc(-c3ccc(OCCN(C)c4ccccn4)cc3)n2)c(C)c1 | 18.4% | 
18 | Cc1ccc(CN2CC34C=CC(O3)C(C(=O)NCc3ccc5c(c3)OCO5)C4C2=O)cc1 (stereo unspecified) |  | 14.1 µM (active)
19 | Cc1ccccc1C(=O)N1CCN(c2ccc([N+](=O)[O-])c(NCc3ccco3)c2)CC1 | -21.7% | 

Row | Structure (SMILES) | activity, negative = inhibition | AC50
20 | O=C(O)[C@H](Cc1cc(I)c(O)c(I)c1)C1CCCCC1 | 10.8% [at 11.4 µM] | 
21 | O=C1[C@@H]2[C@H]3[C@H](O)[C@H](O)C/C(=N/OCc4ccccc4)[C@H]3CC[C@H]2C(=O)N1c1ccc(F)cc1F | -7.87% [at 11.4 µM] | 
22 | CCCCCCCCN1C(=O)N(C)C(N(O)C(=O)NC)C1(C)C (stereo unspecified) | -18.4% | 
23 | CCC(Sc1ncccc1C(=O)O)C(=O)N1CCOCC1 (stereo unspecified) | 8.57% | 
24 | CCCCCCCOC1(c2ccccc2)OC(=O)c2ccccc21 (stereo unspecified) | -11.7% | 
25 | CC(C)C(NS(=O)(=O)c1cccc2nsnc12)C(=O)N1CCc2ccccc2C1 (stereo unspecified) | -3.17% | 
26 | CN(C)C(=O)c1ccc(-n2nc(C(F)(F)F)c3c2CCCC3)cc1 |  | 8.91 µM (active)
27 | Cc1cnc(CNc2cc(-c3ccoc3)ncn2)cn1 | 9.36% | 
28 | O=C(Nn1cc(C(=O)N2CCN(c3ccccc3F)CC2)c2ccccc2c1=O)c1cnccn1 | -6.56% | 
29 | NS(=O)(=O)c1cc(Br)c(N=Nc2ccc(O)c3ncccc23)c(Br)c1 | -4.11% [at 11.4 µM] | 
30 | Cc1ccc(CNC(=O)C2CC(c3ccccc3[N+](=O)[O-])=NO2)o1 (stereo unspecified) | -26.5% | 
31 | Cc1nc(SCc2cccc(Oc3ccccc3)c2)n[nH]1 |  | 14.1 µM (active)
32 | C/C(CCC(=O)OC[C@@H]1O[C@H](C#Cc2ccccc2)C=C[C@@H]1Oc1ccc(C)cc1)=N/O[C@@H](C)c1cn([C@H](CO)Cc2ccccc2)nn1 | -5.83% [at 11.4 µM] and -8.36% [at 11.4 µM] | 
33 | O=C(O)[C@@H]1[C@@H]2C[C@H]([C@@H](Br)[C@H]2N2C(=O)CCC2=O)[C@@H]1C(=O)O | -2.86% [at 11.4 µM] | 
34 | O=C(O)COc1c(Cl)cc(Cl)c2cccnc12 | 2.9% [at 11.4 µM] | 
35 | CCN(CC)S(=O)(=O)c1cc(C(=O)OC)ccc1Cl | -5.66% | 
36 | COCCn1c(=O)c(-c2cccs2)nc2cnc(OC)nc21 | -9.81% | 
37 | Cc1c(NC(=O)CCCOc2ccccc2)cccc1[N+](=O)[O-] |  | 1.58 µM (active)
38 | COc1ccccc1C(=O)N1CCN(c2ccccn2)CC1 | -5.62% | 

Row | Structure (SMILES) | activity, negative = inhibition | AC50
39 | O=C(c1cc(C(F)(F)F)cc(C(F)(F)F)c1)N1CCC2(CC1)CN(c1ccccc1)C2 | 8.07% | 
40 | NC(=O)CN1CCOCCOCCOCCOCCOCC1 | -5.95% | 
41 | COC(=O)C/C=C\[C@H](C)[C@H](CO)NS(=O)(=O)c1ccc(C)cc1 | -10.6% [at 11.4 µM] | 
42 | C=CCNC(=O)/C(=C\c1ccc2c(c1)OCO2)NC(=O)c1ccc(Br)cc1 |  | 25.1 µM (active)
43 | CN(C)c1nc(C#N)nc(N2CCOCC2)n1 | 9.46% | 
44 | NC(Cc1ccccc1)=NCC(=O)O | 9.41% [at 11.4 µM] | 
45 | C[C@@H]1CCCN(CP(=O)(c2ccccc2)c2ccccc2)C1 | 6.3% [at 11.4 µM] | 
46 | COCCn1c(=O)c(-c2cccc(C#N)c2)nc2cnc(Oc3ccccc3)nc21 | -3.81% | 
47 | CN1CCN(c2ncc3nc(-c4ccc(Cl)cc4)c(=O)n(C4CC4)c3n2)CC1 | 8.63% | 
48 | CCc1c(O)nc2sc3ccccc3n2c1=O | -4.92% | 
49 | CCCCN(C)Cc1c(C)[nH]c2ccc(Cl)cc2c1=O |  | 3.16 µM (active)
50 | CC(C)=CCC1=C(OCC(=O)O)C(=O)c2ccccc2C1=O |  | 3.16 µM (active)
51 | C=C1CCO[C@@]2([C@H](O)[C@@](C)(O)CO)NC(=O)[C@]1(O)NC2=O | 9.37% [at 11.4 µM] | 
52 | C[C@@H](C(=O)NCc1ccc(S(C)(=O)=O)cc1)[C@H]1C[C@]1(C)[C@H](NC(=O)OCc1ccccc1)c1ccccc1 |  | 0.398 µM (active)
53 | COCCn1c(=O)c(-c2ccc(F)cc2)nc2cnc(Oc3ccccc3)nc21 | -2.23% | 
54 | O=C(Nc1nc(-c2ccccc2)cs1)c1ccc(Br)o1 | -26.9% | 
55 | O=C1N=C2SCCN2/C1=C\c1c(Cl)cccc1Cl | -4.25% | 
56 | O=C(O)CCCSc1nc2ccccc2s1 | -8.66% [at 11.4 µM] | 
